# Screens: PubChem BioAssay, National Center for Advancing Translational Sciences (NCATS)
# JMJD2A Tudor inh – inhibitors of human JMJD2A Tudor domain | O75164 | AlphaScreen JMJD2A-Tudor / H3K4me3 peptide binding | Potency, µM (highest dose often 114 µM), for inactives: at the highest dose activity change, negative = inhibition, most hits filed as inhibitors | 390,000 tested, 4.4% active; also: potency is read from the fitted curve at half-maximal effect; % is scaled to controls: 0 for no effect and ±100 for the full control effect; nearly all actives have a fitted effect of over 50% in size
# HP1b binding inh – inhibitors of HP1-beta chromodomain binding to methylated histone tails; P83916; AlphaScreen HP1-beta / biotin-H3K9me3 peptide binding; Potency, µM (highest dose often 114 µM), for inactives: at the highest dose activity change, negative = inhibition, actives largely listed as inhibitors; 390,000 tested, 0.56% active; AID 540317; also: potency is read from the fitted curve at half-maximal effect; nearly all actives have a fitted effect of over 70% in size
#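 HP1-beta protein (50 nM final) preincubated 30 min at room temperature with biotinylated H3(1-18)K9me3 peptide (50 nM) in PBS pH 7.4, 0.01% Tween-20, then compound added for 30 min. AlphaScreen streptavidin donor/nickel chelate acceptor beads (10 ug/mL final), 30 min dark, luminescence read.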
# CtBP-E1A inh – CtBP/E1A binding inhibition; AlphaScreen GST-E1A/His-CtBP binding, 1536-well; active compounds read low; activity change, % (concentration not given with the values); 340,000 tested, 0.49% active; AID 651724; in the data active = activity change below about -65%; inconclusive = mostly about -30% to -63%; also: % is scaled to controls: 0 for no effect and ±100 for the full control effect
#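 GST-E1A and His-tagged CtBP (125 nM each as 5X stock) were preincubated with pin-transferred compound for 2 h at 37 °C in the dark, then glutathione donor and nickel acceptor beads were added for 1 h before AlphaScreen reading.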
# BAZ2B inh – BAZ2B (human) inhibition; AlphaScreen BAZ2B-H3K14Ac peptide displacement; Potency, µM (highest dose often 114 µM), without a hit: at the top dose activity change, negative = inhibition, most hits filed as inhibitors; 360,000 tested, 4.4% active; AID 504333; also: potency is read from the fitted curve at half-maximal effect; % is scaled to controls: 0 for no effect and ±100 for the full control effect; nearly all actives have a fitted effect of over 60% in size
#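 Compounds, titrated to a top concentration of 110 uM, were incubated 30 min at room temperature with preformed BAZ2B/acetyl-K14 H3 peptide complex (50 nM each). Proximity signal was measured by AlphaScreen after 20 min with beads.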
# G9a inh – inhibitors of human histone lysine methyltransferase G9a. Potency, µM (series often up to 102 µM), for the others: at the top dose activity, negative = inhibition, actives largely listed as inhibitors. 350,000 tested, 8.8% active. Q96KQ7. G9a H3K9 monomethylation, AlphaScreen, 2 h; also: potency is read from the fitted curve at half-maximal effect; % is scaled to controls: 0 for no effect and ±100 for the full control effect; nearly all actives have a fitted effect of over 75% in size
#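 Readings reflect AlphaScreen signal from monomethyl-H3K9 antibody detection. HMT at 20 nM; substrate b-H3K9 500 nM; cofactor SAM 20 uM; 2 h RT reaction; compounds tested as titrations in qHTS with 15 min preincubation.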
# Six1-Eya2 blk – Six1/Eya2 interaction inhibition; Q15475+O00167; 360,000 tested, 0.56% active; AlphaScreen GST-Six1/His-Eya2 binding, biochemical; active compounds read low; AID 651725; activity change, % (test concentration not listed); in the data active = activity change below about -65%; inconclusive = mostly about -30% to -63%; also: % is scaled to controls: 0 for no effect and ±100 for the full control effect
# Target sequence (O00167 whole entry, looked up): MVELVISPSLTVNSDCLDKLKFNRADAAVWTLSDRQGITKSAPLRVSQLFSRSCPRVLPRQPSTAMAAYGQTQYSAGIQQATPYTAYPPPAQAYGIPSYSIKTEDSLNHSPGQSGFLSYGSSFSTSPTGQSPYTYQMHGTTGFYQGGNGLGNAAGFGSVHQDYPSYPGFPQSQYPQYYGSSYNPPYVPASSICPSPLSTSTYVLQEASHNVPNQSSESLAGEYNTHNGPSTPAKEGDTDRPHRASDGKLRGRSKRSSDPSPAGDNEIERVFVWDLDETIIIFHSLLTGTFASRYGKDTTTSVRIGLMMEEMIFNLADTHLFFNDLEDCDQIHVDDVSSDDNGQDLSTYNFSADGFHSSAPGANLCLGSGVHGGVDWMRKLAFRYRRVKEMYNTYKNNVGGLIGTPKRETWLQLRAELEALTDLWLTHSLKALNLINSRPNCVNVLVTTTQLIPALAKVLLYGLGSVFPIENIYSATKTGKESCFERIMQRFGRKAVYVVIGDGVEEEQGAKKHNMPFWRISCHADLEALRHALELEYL
# Target sequence (Q15475 whole entry, looked up): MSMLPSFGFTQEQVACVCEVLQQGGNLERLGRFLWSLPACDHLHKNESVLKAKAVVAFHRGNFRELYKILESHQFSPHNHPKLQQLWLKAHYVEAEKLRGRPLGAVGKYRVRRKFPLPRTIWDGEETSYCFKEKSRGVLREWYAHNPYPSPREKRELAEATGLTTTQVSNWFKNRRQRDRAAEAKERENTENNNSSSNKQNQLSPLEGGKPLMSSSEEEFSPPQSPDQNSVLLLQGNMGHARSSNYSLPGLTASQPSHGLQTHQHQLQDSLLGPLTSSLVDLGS
#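 AlphaScreen luminescence read after one hour at 37 °C in darkness. Pin-transferred compounds met GST-Six1 and His-Eya2 protein (5X stock 250 nM/500 nM) plus glutathione donor and Ni-chelate acceptor beads (5X, 50 ug/mL).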
# * hit, by the source's call; ? = inconclusive; . = no result shown; [ ] = another dose, or the depositor's remark. A selection: hits, their analogues and other compounds. The true share with any hit is near 10%. Unless noted, calls follow the shape of the dose curve; as a rule, active = well fitted inhibition curve with a large enough effect; inconclusive = small, poorly fitted or top-dose-only effect; inactive = no such curve, though single readings can be large or run the other way.
SMILES,JMJD2A Tudor inh,HP1b binding inh,CtBP-E1A inh,BAZ2B inh,G9a inh,Six1-Eya2 blk
CCN(CC)c1ccc(-n2cc3c(=O)n(C)c(=O)n(C)c3c2)cc1,56µM*,32µM*,?,32µM*,-39%[12.7 µM],?
COc1cc(C=NNc2ccccc2)ccc1OC(=O)c1ccccc1,.,.,-8,.,.,-5
COc1ccc(-c2cc(C)no2)cc1S(=O)(=O)NCc1ccco1,-18%,19%,.,-19%,?,.
O=C(CCN1CCCCO1)N1CCCC(Nc2ccc(F)c(F)c2)C1 (stereo not drawn),-14%,27%,15,-2%,28%,3
COc1ccc(OC)c(/C(C)=N/Nc2ccc(C(=O)O)cc2)c1,-7%,27%,2,-22%,14µM*,-2
CCCCCCn1cc(C(=O)O)c(=O)c2ccccc21,?,27%,1,-35%,45µM*,0
CCN(CC)C(=O)c1c[nH]c2ccc(S(=O)(=O)Nc3cc(C)cc(C)c3)cc2c1=O,?,54%,-1,7%,6%[59 µM],-1
COc1cc(OC)c(Nc2nc3ccccc3c3nncn23)cc1Cl,-15%,27%,.,2%,-3%[59 µM],.
CC[n+]1ccccc1/C=C1\Sc2ccc(C)cc2N1C,?,49%,0,?,43%[0.501 µM],17
COc1cc(Cn2c(=O)sc3ccccc32)ccc1OCCC(C)C,46%,83%,.,62%,94%[59 µM],.
CC1(C)[C@@H](OC(=O)CCC(=O)O)CC[C@@]2(C)[C@H]1CC[C@@]1(C)[C@H]2C(=O)C=C2[C@H]3C[C@](C)(C(=O)O)CC[C@]3(C)CC[C@@]21C,.,.,.,.,26%[21.5 µM],.
COc1cc(-c2cc(OC)c3c(C)oc(C)c3c(=O)c2)ccc1OC(=O)c1cccc(Cl)c1,?,2%,.,79µM*,-53%[59 µM],.
Cc1cc(C)c(C)c(OCCCN(C)C)c1,20µM*,?,4,-38%,?,3
O=C(NC(=S)Nc1ccccc1Br)C1CCC1,-10%,34%,4,3%,22%,4
CNc1oc(-c2cccs2)nc1S(=O)(=O)c1ccccc1,-18%,13%,-2,-32%,?,-20
COc1ccc(NC(=O)CSc2nc(-c3ccc(F)cc3)c3cccc(C)c3n2)cc1,-23%,-1%,.,1%,-22%[59 µM],.
COCCCNC(=O)/C(C#N)=C/c1c(N2CCN(C)CC2)nc2c(C)cccn2c1=O,-14%,3%,12,5%,15%[2.33 µM],-3
Nc1nnc(-c2ccccc2Cl)s1,8%,-19%,0,2%,22µM*,-6
COc1ccccc1OCC(=O)Nc1nc2c(s1)CC(C)CC2 (stereo not drawn),-30%,15%,.,-17%,-37%[59 µM],.
Cc1ccc2nc3cc([N+](=O)[O-])cc([N+](=O)[O-])c3cc2c1,?,6%,0,-30%,-14%[59 µM],-13
COc1cc(C(=O)NCCCNC(=O)c2cc(OC)c(OC)c(OC)c2)cc(OC)c1OC,-11%,40%,-5,.,.,2
Cn1ccnc1C(=O)c1ccc(NN)c([N+](=O)[O-])c1,-32%,-16%,-8,?,22µM*,-5
O=C1C(=O)N(Cc2cccnc2)C(c2cccc(O)c2)/C1=C(\O)c1ccc2c(c1)OCCO2 (stereo not drawn),13%,33%,.,?,35µM*,-13
CC1(OC(=O)CCc2ccccc2)C(=O)C=C2C=C(c3ccsc3)OC=C2C1=O (stereo not drawn),.,.,.,50µM*,?,.
COc1cc(C(=O)NC(c2ccccc2Cl)c2cc(Cl)c3cccnc3c2O)cc(OC)c1OC (stereo not drawn),-7%,56%,.,10%,40%[59 µM],.
SMILES,JMJD2A Tudor inh,HP1b binding inh,CtBP-E1A inh,BAZ2B inh,G9a inh,Six1-Eya2 blk
Cc1ccc(C(C)C)c(OCC(=O)N/N=C/c2cccn2C)c1,?,?,.,25µM*,.,-5
CCOC(=O)C1=C(C)OC(N)=C(C#N)C1c1cc2ccccc2nc1N1CCCCC1 (stereo not drawn),2%,66%,11,-2%,11µM*,3
Cc1ccc2nsnc2c1NC(=S)NC(=O)c1ccco1,-28%,-5%,-5,-27%,3.2µM*,-8
CN(C)Cc1cc(C(C)(C)C)c(O)c(C(C)(C)C)c1,-18%[11.4 µM],-11%,-3,-9%,50µM*,1
CCc1nc2c(OCc3cccc(Cl)c3)cccn2c1N(C)C(=O)c1ccc(OC)cc1,.,.,-1,.,.,-12
CCN1C(=O)[C@H]2[C@@H](c3ccc(-c4ccc(OC)cc4)cc3)N3CCCC[C@@]3(C(=O)OC)[C@H]2C1=O,-25%,27%,-2,-8%,-12%[2.33 µM],-5
CCN(CC)c1ccc(NC(=O)C(C)C)cc1,?,5%,3,-3%,11µM*,-1
Cc1nc(Cl)cc(N/N=C/c2ccc(O)cc2O)n1,?,39%,-81*,35µM*,?,-67*
O=C(O)Cc1ccc(NC(=S)NCc2ccco2)cc1,-5%,33%,4,0%,22%[59 µM],-2
O=C1CSC(=S)N1N=Cc1ccccc1O,18µM*,?,-2,.,.,-90*
CC(C(=O)NC1(C#N)CCCCC1)N(C)CC(=O)Nc1ccc(Cl)c(Cl)c1 (stereo not drawn),-18%,24%,.,10%,6%[59 µM],-9
CC(C)CN=CC1=C(O)c2ccccc2C1=O,-10%,5%,4,7%,-5%,-11
CC1=CC(=O)NS(=O)(=O)O1,.,.,.,.,4%[12.7 µM],.
N#Cc1nc(-c2ccco2)oc1N1CCN(Cc2ccccc2)CC1,?,-24%,-11,50µM*,?,-14
COc1ccc(S(=O)(=O)N2CCOCC2)cc1NC(=O)CSc1nnc2c(n1)[nH]c1ccccc12,-22%,5%,?,-17%,?,?
O=C(C=C1SCCS1)/C=C/c1ccco1,45µM*,?,-5,50µM*,40µM*,-14
NC(=O)C1CCCN(CC(O)COCc2ccc(Cl)cc2)C1 (stereo not drawn),18µM*,-32%,.,50µM*,-10%,-3
CNC(=S)N(C1=NCC(c2ccc([N+](=O)[O-])cc2)S1)c1ccccc1 (stereo not drawn),?,?,-25,?,35µM*,-20
O=C(NCC[C@@H]1CC[C@@H](NC(=O)c2cnccn2)[C@@H](CO)O1)c1ccc2c(c1)OCO2,.,.,4,.,.,-7
O=C1CCc2cc(S(=O)(=O)Nc3cc(F)cc(Cl)c3)c(F)cc2N1,-18%,.,.,.,.,.
COc1cccc(OC)c1OCCCCN1CCCC1,7.9µM*,?,3,?,?,10
O=C(Oc1ccc(/C=N/Nc2ccccc2)cc1)c1ccccc1,2%[57.1 µM],16%,-11,-11%,-5%[0.0925 µM],?
Cc1cc2ccccc2n1CCNC(=O)C1CC1,?,-8%,-12,-2%,71µM*,-15
Fc1cccc(Cc2c(-c3ccco3)nc3c(Cl)cc(C(F)(F)F)cn23)c1,.,.,?,.,.,-18
COc1cccc(/C=C/C(=O)c2ccc(NS(=O)(=O)c3ccc(C)cc3)cc2)c1,?,-18%,2,?,2.5µM*,12
